Our source for the composite z-score and z-score values is PubChem BioAssay.

Each structure is given as a SMILES string. Active and inactive are the calls of the source.

The subject of one experiment is PRMT1 (protein arginine N-methyltransferase 1). As to the kind of experiment: PRMT1 binders on small-molecule microarrays, primary screen, biochemical, small-molecule microarray, 635 nm fluorescence (AID 1088).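 Also: binding of Prmt1 protein to compounds spotted on small-molecule microarray slides.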 As to conditions: small-molecule microarray binding, higher = more signal.
`CON=Cc1ccc(C(=O)N2[C@H](c3ccc(C)cc3)[C@@H](C)CC[C@H]2C(=O)OC)cc1` registered a composite z-score of 1.17.

In turn, `C[C@@H](c1ccccc1)N1C(=O)[C@H]2[C@H]3[C@H](O)[C@H](O)CC(=O)[C@H]3CC[C@H]2C1=O` yielded a composite z-score of 0.157.

`CC(C)CON=C1C[C@@H](O)[C@@H](O)[C@@H]2[C@@H]3C(=O)N(Cc4ccc5c(c4)OCO5)C(=O)[C@@H]3CC[C@H]12` gave a composite z-score of 1.31.

In the case of `CCN1C(=O)[C@H]2[C@H]3[C@H](O)[C@H](O)CC(=NOCC(C)C)[C@@H]3CC[C@H]2C1=O`, the composite z-score is 1.55.

The molecule `CC(C)=NO[C@H](C)c1cn([C@H](CO)Cc2ccccc2)nn1` gave a composite z-score of 0.325.

In turn, `CCCNC(=O)OC[C@H]1O[C@H](c2ccccc2)C=C[C@@H]1Oc1ccc(OC)cc1` displayed a composite z-score of -0.0125.

The molecule `C[C@@H]1CC[C@H]2C(=O)O[C@@H](Cc3ccccc3)CN2[C@H]1c1ccc(Br)cc1` came in with a composite z-score of 1.14.

For `COc1ccc(O[C@H]2C=C[C@@H](c3ccccc3)O[C@@H]2CON=C(C)CCC(=O)OC[C@H]2O[C@H](c3ccccc3)C=C[C@@H]2Oc2ccc(OC)cc2)cc1`, the composite z-score was -2.44.

Regarding `O=C1[C@H]2[C@H]3[C@H](O)[C@H](O)CC(=NOCc4ccccc4)[C@@H]3CC[C@H]2C(=O)N1Cc1ccc2c(c1)OCO2`, the composite z-score came out at 0.231.

On to `COC(=O)CC=C[C@@H](C)[C@@H](C=NO[C@@H]1O[C@H](COC(C)=O)[C@@H](OC(C)=O)[C@H](OC(C)=O)[C@H]1OC(C)=O)OC`, for which the composite z-score is 1.18.

For `COc1cccc([C@H]2Oc3ccc(OC)cc3C(=NOC[C@@H](O)[C@H]3O[C@@H]4OC(C)(C)O[C@@H]4[C@H]3O)[C@@H]2O)c1`, the composite z-score came out at 0.775.

`O=C1C[C@@H](O)[C@@H](O)[C@@H]2[C@@H]3C(=O)N(Cc4ccccc4)C(=O)[C@@H]3CC[C@@H]12` showed a composite z-score of 0.187.

As for `CO[C@H]1COC(=O)CC=C[C@@H](C)[C@H](OC)COC(=O)CCC[C@@H]1C`, the composite z-score was determined as 0.76.

In turn, `CCN1C(=O)[C@H]2[C@H]3[C@H](O)[C@H](O)CC(=NNC(=O)OCc4ccc(OC)cc4)[C@@H]3CC[C@H]2C1=O` returned a composite z-score of -0.235.

Test system in another experiment: not listed separately
As to the kind of experiment: yeast growth modulation, basal conditions, primary screen, YJM789 clinical isolate, OD600, 24 h (AID 1089).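 Also: growth of clinical yeast isolate S. cerevisiae YJM 789 seeded 1000 cells per well; test concentration not given here.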 The settings on record: S. cerevisiae YJM789 growth, higher = more signal, called active from +8 up or from −8 down.
For `O=C1CCCC(C2=CCCCC2=O)C1` (centres undefined), the z-score was 0.222 (inactive).

For `Cn1c(=O)n2n(c1=O)[C@H]1[C@H](O)[C@@H]3O[C@@H]3C(=NOCc3ccccc3)[C@H]1CC2`, the z-score is 0.409 (inactive).

As to `CO[C@H](C1CCCCC1)[C@H](C)C=CCC(=O)OCCCc1ccccc1`, the z-score was 1.37 (inactive).

Consider `COC(=O)[C@H](C)NC(=O)CCC1CC(OC(=O)NCc2ccc3c(c2)OCO3)CC2(CCCC(COC(=O)NCC(c3ccccc3)c3ccccc3)O2)O1` (some centres undefined), for which the z-score was -0.256 (inactive).

As to `O=c1n(-c2ccccc2)c(=O)n2n1CC[C@@H]1C(=NOCc3ccccc3)[C@H]3O[C@H]3[C@@H](O)[C@@H]12`, the z-score was -0.434 (inactive).

For `COC(=O)[C@H]1[C@@H](O)[C@@]2(O)c3ccccc3O[C@@]2(c2ccccc2)[C@@H]1c1ccccc1`, the z-score was 0.0966 (inactive).

In the case of `COC(=O)CC=C[C@@H](C)[C@@H](C=NOC(C)CN1CCCc2nc(C)c(C)cc21)OC` (some centres undefined), the z-score was 0.293 (inactive).

Consider `COC(=O)[C@H](C)NC(=O)CCC1CC(OC(=O)NCCc2ccc(F)cc2)CC2(CCCC(COC(=O)NCc3cccc(C(F)(F)F)c3)O2)O1` (some centres undefined), for which the z-score is -0.207 (inactive).

For the molecule `Cc1ccc(S(=O)(=O)N[C@H]2COC(=O)CC=C[C@H](C)[C@@H](NS(=O)(=O)c3ccc(C)cc3)COC(=O)CC=C[C@@H]2C)cc1`, the z-score is -0.293 (inactive).

For the molecule `CON=C1[C@H]2CCn3c(=O)n(-c4ccccc4)c(=O)n3[C@H]2[C@H](O)[C@@H]2O[C@H]12`, the z-score is -1.57 (inactive).

In the case of `C#CCCCON=C1C[C@@H](O)[C@@H](O)[C@@H]2[C@@H]3C(=O)N(C(C)(C)C)C(=O)[C@@H]3CC[C@@H]12`, the z-score was 0.266 (inactive).

Consider `CO[C@H]1COC(=O)CC=C[C@@H](C)[C@H](NS(=O)(=O)c2ccc(C)cc2)COC(=O)CCC[C@@H]1C`, for which the z-score was -0.419 (inactive).

`COc1ccc(COC(=O)NN=C2C[C@@H](O)[C@@H](O)[C@@H]3[C@@H]4C(=O)N(c5ccc(F)cc5F)C(=O)[C@@H]4CC[C@H]23)cc1`: the z-score is 0.201 (inactive).

In the case of `COc1ccc(O[C@H]2C=C[C@@H](c3ccccc3)O[C@@H]2COC(=O)CCC(C)=NOC[C@@H](O)[C@H]2O[C@@H]3OC(C)(C)O[C@@H]3[C@H]2O)cc1`, the z-score was 0.671 (inactive).

Consider `CO[C@H]1COC(=O)CC=C[C@H](C)[C@@H](OC)COC(=O)[C@H](C)COC(=O)CC=C[C@@H]1C`, for which the z-score is 0.395 (inactive).
